Assay outcomes (PubChem BioAssay)
Hits are enriched below; roughly 10% of the tested compounds scored in any of these assays.
Mm-Cpn inhibitor = inhibitors of Methanococcus maripaludis chaperonin TRiC (MmCpn); 0.031% of 330,000 active; Potency, µM (highest dose often 76.9 µM), most hits filed as inhibitors; purified Mm-Cpn ATPase, ADP Transcreener TR-FRET; note: nearly all actives have a fitted effect of over 80% in size
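TR-FRET (320 nm excitation; 590 and 665 nm emission) reports ADP made from 10 uM ATP by 25 nM enzyme; compounds were preincubated 10 min, reaction run 30 min, both at 37°C.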
G9a block = blocks human histone lysine methyltransferase G9a; G9a H3K9 monomethylation, AlphaScreen, 2 h; AID 504332; Q96KQ7; Potency, µM (highest dose often 102 µM), most hits filed as inhibitors; 8.8% of 350,000 active; note: nearly all actives have a fitted effect of over 75% in size
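Methyltransferase reactions run at room temperature for 2 h (20 nM enzyme, 500 nM biotin-H3K9 peptide, 20 uM SAM) after a 15 min compound preincubation; product detected by AlphaScreen beads and anti-H3K9me1 antibody.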
Sfp PPTase inh = inhibitors of Bacillus subtilis Sfp phosphopantetheinyl transferase | Q9F4F7 | Biochemical Sfp PPTase activity, qHTS | Potency, µM, most hits filed as inhibitors | 3.5% of 310,000 active | AID 1490;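 note: the enzyme is Sfp with the accession as filed and its product quenches rhodamine fluorescence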
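Fluorescence-quenching assay: 15 nM Sfp-PPTase preincubated 15 min at room temperature with compound, then 5 uM rhodamine-CoA and 12.5 uM BHQ-2-labelled YbbR peptide added. Fluorescence (ex 525/em 598 nm) read at start and after 30 min; difference gives rate.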
PLK1 PBD block = blocks phosphopeptide binding to human PLK1 polo-box domain; P53350; Plk1 PBD binding of FITC phosphopeptide, fluorescence polarization; Potency, µM, actives largely listed as inhibitors; 2.8% of 360,000 active; AID 720504; note: series mostly up to about 57 µM; nearly all actives have a fitted effect of over 65% in size
Target sequence (P53350 whole entry, looked up, the tested form may be a part): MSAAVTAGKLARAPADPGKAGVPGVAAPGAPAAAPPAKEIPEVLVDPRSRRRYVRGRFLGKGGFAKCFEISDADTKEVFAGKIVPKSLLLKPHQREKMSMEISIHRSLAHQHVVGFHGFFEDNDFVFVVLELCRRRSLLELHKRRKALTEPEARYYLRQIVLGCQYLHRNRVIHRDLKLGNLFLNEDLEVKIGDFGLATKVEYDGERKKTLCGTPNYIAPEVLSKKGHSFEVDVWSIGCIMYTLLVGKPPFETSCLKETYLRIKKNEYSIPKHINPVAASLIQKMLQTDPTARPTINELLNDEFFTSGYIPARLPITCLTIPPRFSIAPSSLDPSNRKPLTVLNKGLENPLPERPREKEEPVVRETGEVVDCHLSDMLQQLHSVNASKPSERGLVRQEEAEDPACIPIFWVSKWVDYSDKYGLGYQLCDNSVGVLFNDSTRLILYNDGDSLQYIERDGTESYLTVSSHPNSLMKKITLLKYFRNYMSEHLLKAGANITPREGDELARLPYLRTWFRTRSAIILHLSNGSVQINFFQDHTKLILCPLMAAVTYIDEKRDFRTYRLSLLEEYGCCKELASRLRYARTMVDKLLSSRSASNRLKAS
CCT chaperon mod = changes cytosolic chaperonin activity | purified chaperonin ATPase assay, HTRF ADP detection, 30 min | activity change, % (test concentration not listed), hits read low | 0.3% of 360,000 active; in the data active = activity change below about -30%
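Nucleotide hydrolysis assay: TRiC at 20–40 nM final (set by batch activity) with 10 uM ATP, 30 min at 37 °C, in presence of 76 uM compound. Detection by competitive ADP HTRF, 30 min ambient.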
VDR inhibitor = blocks the human vitamin D receptor; 0.93% of 400,000 active; Potency, µM, hits mostly inhibitors; VDR-SRC2-3 peptide fluorescence polarization, 2 h; P11473
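VDR–SRC2-3 interaction, FP format. Cmpds 23 nl via pintool, brief spin, 2 h ambient incubation.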
A number is an active result; 0 = inactive; ? = inconclusive; - = not tested or not shown; ! = not active in a repeat; [ ] = another dose, or the depositor's remark. Unless noted, calls come from the whole dose curve; as a rule, active = well fitted curve in the direction sought with a large enough effect; inconclusive = small, poorly fitted or top-dose-only effect, or another doubt; inactive = no such curve, though single readings can be large; an effect the other way counts as inactive or inconclusive.

SMILES | Mm-Cpn inhibitor | G9a block | Sfp PPTase inh | PLK1 PBD block | CCT chaperon mod | VDR inhibitor
CCC(C)NC(=O)C1CCN(C(=O)c2ccc(-n3ccc4ccccc43)s2)CC1 (stereo not drawn) | - | 0 | - | - | - | 0
CN(C)C(=O)c1ccc(-c2nc(N(C)C)c3ccccc3n2)cc1 | - | - | 0 | - | - | 0
COc1ccc(C(=O)CCN2CCCC(C)C2)cc1 (stereo not drawn) | 0 | 25.1µM | 0 | ? | 0 | 70.8µM
CC(C)C[C@@H](CN)NC(=O)c1nc[nH]c1C(=O)N[C@@H](C)C(=O)CNC[C@H](CC(C)C)NC(=O)c1nc[nH]c1C(=O)N[C@@H](Cc1ccccc1)C(=O)O | - | - | - | ? | 0 | 0
CCOc1ccccc1NC(=O)CC1Nc2ccccc2NC1=O (stereo not drawn) | 0 | 14µM | 0 | 0 | 0 | 0
CCc1ccccc1NC(=O)Nc1c[nH]c(=O)[nH]c1=O | - | 0 | - | - | - | 0
Cc1cccc(CNc2cc(-c3cccnc3)ncn2)c1 | - | - | 0 | - | - | 0
CCc1ccc(-c2ccc(C(=O)O)cc2)nc1 | 0 | 0 | 0 | 0 | 0 | 0
COc1ccc(NC(=O)c2c(NCc3sccc3C)sc3c2CCCC3)c(OC)c1 | - | 14.1µM | - | - | - | 0
Cc1occc1C(=O)Nc1ccc(S(=O)(=O)N2CCN(C)CC2)cc1 | 0 | 56.2µM | 0 | 0 | 0 | 0
CCCn1cnc2c(c1=O)c1nc3ccccc3nc1n2Cc1ccccc1OC | 0 | 0 | 0 | - | - | -
O=C(CCN1C(=O)/C(=C/c2ccccc2Cl)SC1=S)NNC(=O)c1cccnc1 | 0 | 0 | 0 | 0 | 0 | 0
COc1ccc(CCNc2nc(-c3ccc(F)cc3)c(CC(=O)O)s2)cc1OC | 0 | 7.1µM | 35µM | 8.4µM | 0 | 79µM
Cc1ccc([C@H]2C(C(=O)O)=CC[C@@H](c3ccc(C(C)C)cc3)N2S(=O)(=O)c2ccc(C)cc2)cc1 | 0 | - | - | 24µM | 0 | 0
CCN(CC)CCCOc1ccc(Cl)c(Cl)c1 | 0 | 10µM | 0 | 0 | 0 | 0
COc1ccc(CCNc2nc(C)c(C(C)=O)s2)cc1OC | 0 | 4µM | 16µM | 4.7µM | 0 | 40µM
O=C(CN1CCC(n2nnc3cc(F)ccc32)CC1)NCc1ccco1 | 0 | ? | 56.2µM | 0 | 0 | 0
Cn1cc(C(=O)NCc2ccc(Cl)cc2)c(=O)c2cc(S(=O)(=O)N3CCCCCC3)ccc21 | - | 0 | - | - | - | 0
N/C(=N\C(=S)Nc1ccccc1)c1ccccc1 | 0 | 0[2.33 µM] | 0 | 0 | 0 | 0
COc1cccc(CNC(=O)C(C)n2ncn3cccc3c2=O)c1OC (stereo not drawn) | - | ? | - | - | - | 0
C=CCn1c(SCC(=O)c2ccccc2)nnc1-c1ccc2c(c1)OCO2 | 0 | 20µM | ? | 0 | 0 | ?
Fc1cccc(Cl)c1Cn1c(-c2cccs2)nc2ccccc21 | - | 0 | - | - | - | 0
CCN1/C(=C/c2sc(-c3ccccc3C)c[n+]2C)Sc2ccccc21 | 0 | 11µM | 0 | 0 | 0 | 0
COc1ccc(Nc2nc3c(S(=O)(=O)c4ccccc4)nnn3c3ccsc23)cc1OC | - | 0 | - | - | - | 0
S=c1[nH]nc(-c2ccccc2Cl)n1/N=C/C=C/c1ccco1 | 0 | 1.1µM | 56µM | ? | 0 | 0
SMILES | Mm-Cpn inhibitor | G9a block | Sfp PPTase inh | PLK1 PBD block | CCT chaperon mod | VDR inhibitor
CC(NC(=O)c1cccc(S(=O)(=O)N(C)C)c1)C1CC2CCC1C2 (stereo not drawn) | 0 | 0 | 0 | 0 | 0 | 0
CCN1C/C(=C/c2cccs2)c2nc3ccccc3c(C(=O)O)c2C1 | 0 | - | 45µM | 0 | 0 | 0
C/C(=N/NC(=O)c1cccc(C)c1)c1c(O)cc(C)oc1=O | 0 | 0 | 0 | 0 | 0 | 0
CCOc1ccc(NC(=O)CCS(=O)(=O)c2cccc3nonc23)cc1 | - | 0 | - | - | - | 0
CN(C)c1ccc(CN(Cc2ccco2)C(=O)COc2ccc(F)cc2)cc1 | - | 15.8µM | - | - | - | 0
C=CCOC(=O)N[C@@H](c1cccs1)C(C(C)=O)C(C)=O | - | - | 0 | - | - | 0
COc1ccc(/C=C(\C)C(=O)c2c(C)cc(C)[nH]c2=O)cc1 | - | - | - | 0 | 0 | 0
CCOc1ccc(-c2nc(C#N)c(N3CCCCCC3)o2)cc1 | 0 | 7.9µM | ? | 0 | 0 | 0
CCOC(=O)c1c(C)[nH]c(CCC(=O)Nc2cc(C)ccc2OC)c1C | - | 0 | - | - | - | 0
COc1ccc2c(c1)CC(C(=O)N1CCC(C(N)=O)CC1)CO2 (stereo not drawn) | - | 0 | - | - | - | 0
Cc1ccc(C)c(CN2C(=O)c3ccccc3S(=O)(=O)c3ccc(C(=O)N4CCN(c5ccccn5)CC4)cc32)c1 | - | ? | - | - | - | 0
CCOC(=O)N1CCN(C(=O)c2ccc(Cn3c(=S)[nH]c4cc(OCC)c(OCC)cc4c3=O)cc2)CC1 | 0 | 0 | 0 | 0 | 0 | 0
CC(C)(CNc1ccc(C(F)(F)F)cc1[N+](=O)[O-])N1CCOCC1 | 0 | 71µM | 0 | 0 | 0 | 0
O=C(c1ccco1)N1CCN(S(=O)(=O)c2ccc(Oc3ccccc3)cc2)CC1 | 0 | 35µM | 0 | 0 | 0 | 0
CCn1ccnc1CN(C)Cc1cn(-c2cc(C)ccc2C)nc1-c1ccccc1 | 0 | 50µM | ? | 0 | 0 | 0
CCc1cccc(CC)c1N(COC)C(=O)Cn1c(C(C)O)nc2ccccc21 (stereo not drawn) | 0 | 0[2.33 µM] | 89µM | 0 | 0 | 0
COc1ccc(N(CC(=O)N2CCN(C)CC2)S(=O)(=O)c2ccccc2)cc1 | 0 | 0 | 0 | 0 | 0 | 0
COc1ccc(CCNC(=O)c2nc(-c3ccc(Cl)cc3)n3c2CCCCC3)c(OC)c1 | - | 12.6µM | - | - | - | 0
CCc1ccc(CNc2ncnc3onc(-c4ccc(Cl)cc4)c23)cc1 | - | 0 | - | - | - | 0
CC(=O)OC1CC(OC(C)=O)[C@]2(C)C(CC(=O)[C@]3(C)C2CC[C@@]2(C)C(c4ccoc4)OC(=O)C4O[C@@]423)C1(C)C (stereo partly drawn) | - | ? | 0 | - | - | 28µM
Nn1cnnc1N/N=C/c1ccc(Cl)c([N+](=O)[O-])c1 | 0 | 45µM | ? | 0 | 0 | ?
Cc1ccc(NC(=O)Cn2c(=O)ccc3cc(S(=O)(=O)N4CCCC4)ccc32)cc1C | - | 0 | - | - | - | 0
CC1=NNC(=O)C1C(c1ccc(Cl)cc1)C(C#N)C#N (stereo not drawn) | 0 | - | 0 | 21µM | 0 | 79µM
CCOc1cc(/C=C/C(=O)O)ccc1OCCOc1ccccc1 | 0 | 0 | 0 | 0 | 0 | 0
Cc1cc(C)c(C(=O)CSC2=NC(N)=C(C#N)C3(CCCCC3)C2C(N)=O)cc1C (stereo not drawn) | 0 | 79.4µM | 0 | 0 | 0 | 0
CCC(=O)OC1(C)C(=O)C=C2C=C(CCCNC(=O)OC(C)(C)C)OC=C2C1=O (stereo not drawn) | - | - | 0 | - | - | 0
CCc1ccc2[nH]c(=O)c(CN(CCN(CC)CC)C(=S)NCc3ccco3)cc2c1 | 0 | - | 79µM | 0 | 0 | 0
